Data: PubChem BioAssay (NCATS)
Results filed as inconclusive are left out. A call without a number means that no potency is given here. Unmarked numbers belong to inactive results. The source made the active and inactive calls. Calls come from the whole dose curve; as a rule, active = well fitted cell-killing curve with a large enough effect; inconclusive = small, poorly fitted or top-dose-only effect, or effect the other way; inactive = no such curve, though single readings can be large or run the other way.

Key:
[1] = Viability qHTS for spleen associated tyrosine kinase inhibitor (SYKi) naive MV4-11 cells (AID 1963823); note: nearly all actives have a fitted effect of over 40% in size
Procedure, shortened: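 qHTS, SYK inhibitor-naive MV4-11; 500 cells/well; 72 hr compound exposure, 37 C; CellTiter-Glo added, 10 min RT; luminescence read.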

[2] = Viability qHTS for spleen associated tyrosine kinase inhibitor (SYKi) drug resistant MV4-11 cells (AID 1963824); note: nearly all actives have a fitted effect of over 35% in size
Procedure, shortened: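 SYK inhibitor-resistant MV4-11 AML cells, 500 per well, added to predispensed compounds and incubated 72 hr at 37 C, 5% CO2. Viability measured by CellTiter-Glo luminescence after 10 min at room temperature.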
Potency is the fitted concentration of half-maximal effect.

| SMILES | Potency [1] | Potency [2] | viability (% of control) [1] | viability, % of control [2] |
| --- | --- | --- | --- | --- |
| CCOC(=O)c1c(C)nn(-c2cccc([N+](=O)[O-])c2)c1C | inactive | inactive | – | – |
| Nc1ccc(-c2cnc(N)c(-c3ccc(Cl)cc3)c2)cn1 | 5.8 µM (active) | 8.2 µM (active) | – | – |
| C[C@H](O)[C@H](O)[C@H]1CNc2nc(N)[nH]c(=O)c2N1 | inactive | inactive | – | – |
| C=C(C)[C@@H]1CC[C@]2(C)CC[C@]3(C)C(CCC4[C@@]5(C)CC[C@H](O)C(C)(C)C5CC[C@]43C)C12 (stereo not given in full) | inactive | inactive | – | – |
| C[C@@H]1CN(Cc2ncccn2)C[C@H]1c1nc2c(cnn2C2CCOCC2)c(=O)[nH]1 | inactive | inactive | – | – |
| C[C@@H](O)[C@H](N)C(=O)N1CCC[C@H]1C(=O)N1CCC[C@H]1C(=O)N[C@H](C(N)=O)[C@@H](C)O | – | – | 90.2% [at 9.25 µM] | 81.3% [at 9.25 µM] |
| CC1(C)CCC[C@@]2(C)C1[C@H](OC(=O)/C=C/C=C/C(=O)O)C=C1COC(=O)[C@@]12O (stereo not given in full) | inactive | inactive | – | – |
| CC(C)CC1(C(=O)OCc2ccc(O[C@@H]3O[C@H](CO)[C@@H](O)[C@H](O)[C@H]3O)cc2)CC(=O)OC(C(=O)O)CC(=O)OCC2OC(O1)C(OC(=O)/C=C/c1ccc(O)cc1)C(O)C2O (stereo not given in full) | – | – | 90.4% [at 9.25 µM] | 89.5% [at 9.25 µM] |
| C=C(C(=O)O)C1CC2=C(C)C(=O)CC2C(C)CC1O (stereo not given) | 4.61 µM (active) | 3.66 µM (active) | – | – |
| COc1cc(N2CCC(O)CC2)ccc1Nc1nc(Nc2ccccc2S(=O)(=O)C(C)C)c2[nH]cnc2n1 | 1.3 µM (active) | 2.06 µM (active) | – | – |
